According to PubChem BioAssay (NCATS):
Values without a mark were called inactive. Calls come from the whole dose curve; as a rule, active = well fitted curve in the direction sought with a large enough effect (not every such curve was filed as active); inconclusive = small, poorly fitted or top-dose-only effect, or effect the other way, or another doubt; inactive = no such curve, though single readings can be large or run the other way.

What follows are compounds tested against Pyruvate kinase PKM (Homo sapiens) (UniProt P14618) (assay: qHTS Assay for Activators of Human Muscle Pyruvate Kinase (AID 954;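 note: 0% = uninhibited enzyme and -100% = no enzyme or full thiadiazolimine inhibition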)). Details: purified human muscle pyruvate kinase, luciferase-coupled luminescence, 1 h; series mostly up to 57.5 µM; activity change, negative = inhibition: at the top concentration.
Sequence of Pyruvate kinase PKM (Homo sapiens) (P14618 whole entry, looked up): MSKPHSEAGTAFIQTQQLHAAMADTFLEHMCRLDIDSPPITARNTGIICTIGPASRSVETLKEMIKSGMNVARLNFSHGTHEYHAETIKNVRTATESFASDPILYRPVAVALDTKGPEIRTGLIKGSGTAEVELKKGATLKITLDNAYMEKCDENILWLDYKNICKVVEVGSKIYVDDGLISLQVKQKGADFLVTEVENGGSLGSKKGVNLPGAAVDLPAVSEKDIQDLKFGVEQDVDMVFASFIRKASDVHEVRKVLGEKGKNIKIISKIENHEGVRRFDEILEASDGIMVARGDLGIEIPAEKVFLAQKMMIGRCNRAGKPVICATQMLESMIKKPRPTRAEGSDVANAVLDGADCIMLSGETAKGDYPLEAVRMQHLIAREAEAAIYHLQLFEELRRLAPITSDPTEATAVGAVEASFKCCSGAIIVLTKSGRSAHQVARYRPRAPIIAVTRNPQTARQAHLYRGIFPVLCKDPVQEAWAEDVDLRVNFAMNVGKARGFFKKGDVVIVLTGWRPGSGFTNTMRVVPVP
Outline: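 A coupled luminescent readout tracked ATP made from ADP by purified PKM2. Final conditions included 0.1 nM enzyme, PEP and ADP at 0.5 and 0.1 mM, pH 7.2 imidazole buffer with BSA, and a one-hour room-temperature reaction.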

Q: How did the “activity change, negative = inhibition” value turn out when `NCCNC(=O)c1ncsc1-c1cccc(F)c1` was run?
A: -4.59%

Q: `N#C/C(=C\c1c[nH]c2ccccc12)C(=O)c1ccc(O)c(O)c1` was tested. Which “activity change, negative = inhibition” value did it give?
A: -39.7%

Q: How did the “activity change, negative = inhibition” value turn out when `O=c1[nH]c2cc(C(F)(F)F)ccc2n1-c1cc(C(F)(F)F)ccc1O` was run?
A: -2.44%

Q: For `O=C(O)c1cc(=O)c2ccccc2[nH]1`, which “activity change, negative = inhibition” value is on record?
A: -3.85%

Q: `N=C(N)SCCc1ccc(CCSC(=N)N)cc1` was tested. Which “activity change, negative = inhibition” value did it give?
A: 7.9%

Q: How did the “activity change, negative = inhibition” value turn out when `O=Nc1ccc2oc(=O)ccc2c1` was run?
A: 22.2%

Q: For `O=C(O)c1cc([N+](=O)[O-])ccc1NCCCc1ccccc1`, which “activity change, negative = inhibition” value is on record?
A: -32.1%

Q: How did the “activity change, negative = inhibition” value turn out when `Cn1cc(C2=C(c3ccc(Cl)cc3Cl)C(=O)NC2=O)c2ccccc21` was run?
A: -28.4%

Q: `COC1=C(OC)C(=O)c2ccccc2C1=O` was tested. Which “activity change, negative = inhibition” value did it give?
A: 7.14%

Q: How did the “activity change, negative = inhibition” value turn out when `C[N+]1(C)CCC(OC(=O)C(c2ccccc2)c2ccccc2)CC1` was run?
A: -19.2%
